Reference: PubChem BioAssay (Tox21)
A number with no mark means an inactive call. Activity calls are given as the source filed them. Calls follow the shape of the dose curve; as a rule, active = well fitted activation curve with a large enough effect in the repeat runs; inconclusive = weak or mixed curves; inactive = flat fitted curve, though single readings scatter.

test: A CellTox Green Cytotoxicity Assay to monitor cytotoxicity in HEK293 cells - 0 hour (AID 1224869); conditions: CellTox Green fluorescence; series mostly up to 76.8 µM; also: nearly all actives have a fitted effect of over 50% in size
Text: National Center for Advancing Translational Sciences [NCATS]
NIH Chemical Genomics Center [NCGC]
U.S. Environmental Protection Agency [EPA]
National Institutes of Environmental Health Sciences [NIEHS]
National Toxicology Program [NTP]
Cell-based models are critical for drug discovery. Determining the natural cytotoxic effects resulting from test compounds is an essential research activity. A CellTox Green Cytotoxicity Assay to monitor cytotoxicity in real time of continues cell culture during 40 hours of the compound treatment was used to screen Tox21 10K library compounds in Hek293 cells. CellTox Green Cytotoxicity Assay is a nonlytic, homogeneous, biofluorescent method to measure cytotoxicity in cell culture after experimental manipulation. The assay system uses a proprietary asymmetric cyanine dye that is excluded from viable cells but preferentially stains the dead cell's DNA. […] Viable cells produce no appreciable increases in fluorescence. Therefore, the fluorescence signal produced by the binding interaction with dead cell DNA is proportional to cytotoxicity.
The mixture of Hek293 cell suspension and reagents were dispensed at 600cells/6 ul/well in 1536-well tissue culture treated black solid bottom plates using a Multidrop dispenser. After the assay plates were incubated at a 37 C/5% CO2 incubator for 5 hours, 23 nL of compounds dissolved in DMSO, positive and negative controls was transferred to the assay plate by a pintool work station. The plates were incubated at 37 C for 40 hours. The fluorescence intensity were measured at 0h, 8h, 16h, 24h, 32h and 40h time points using ViewLux plate reader during compound treatment.
% is scaled to controls: 0 for no effect and ±100 for the full control effect.

Question: For C=C(Cl)CSC(=S)N(CC)CC, which outcome is on record?
Answer: The outcome was “inactive”.

Question: For CN(CCO)CCO, which outcome is on record?
Answer: The outcome was “inactive”.

Question: For Brc1c(Br)c(Br)c(Br)c(Br)c1Br, which cytotoxicity is on record?
Answer: The cytotoxicity was 20.1% [at 6.97 µM].

Question: For Cn1c(N)nc2c3cccnc3ccc21, which outcome is on record?
Answer: The outcome was “inactive”.

Question: For C[C@H]1CCCC(=O)CCC/C=C/c2cc(O)cc(O)c2C(=O)O1, which outcome is on record?
Answer: Its outcome is “inactive”.

Question: With CCc1cc(OC)c(C[C@H](C)N)cc1OC as the compound, how does the outcome read?
Answer: Its outcome is “inactive”.

Question: Which outcome does the source give for CCOC(=O)COc1ccc(Cl)cc1Cl here?
Answer: The outcome was “inactive”.

Question: With CCCOC(=O)Cc1ccc(OCC(=O)N(CC)CC)c(OC)c1 as the compound, how does the outcome read?
Answer: Its outcome is “inactive”.

Question: Which outcome does the source give for C/C(=N\NC(=O)Nc1cc(F)cc(F)c1)c1ncccc1C(=O)O here?
Answer: Its outcome is “inactive”.

Question: With C=C1CC[C@@]2(O)[C@H]3Cc4ccc(O)c5c4[C@@]2(CCN3CC2CC2)[C@H]1O5 as the compound, how does the outcome read?
Answer: The outcome was “inactive”.

Question: Which outcome does the source give for C[C@H](N)C(=O)c1ccccc1 here?
Answer: The outcome was “inactive”.

Question: Which outcome does the source give for CC(C)c1ccc(O)cc1 here?
Answer: Its outcome is “inactive”.

Question: For CCC(C)(C#N)N=NC(C)(C#N)CC (stereo not given), which outcome is on record?
Answer: Its outcome is “inactive”.

Question: For ClC(Cl)(Cl)Cl, which outcome is on record?
Answer: Its outcome is “inactive”.

Question: With CCOC(=O)c1ncn2c1CN(C)C(=O)c1c(I)cccc1-2 as the compound, how does the outcome read?
Answer: Its outcome is “inactive”.

Question: Which outcome does the source give for CS(=O)(=O)c1ccc(C(=O)C2C(=O)CCCC2=O)c(Cl)c1COCC(F)(F)F here?
Answer: Its outcome is “inactive”.

Question: With CC1NCCOC1c1ccccc1 (stereo not given) as the compound, how does the outcome read?
Answer: The outcome was “inactive”.

Question: With CC(C)[C@]12CC(=O)[C@H](C)[C@H]1C2 as the compound, how does the outcome read?
Answer: Its outcome is “inactive”.

Question: With Nc1c(Cl)c(F)nc(OCC(=O)O)c1Cl as the compound, how does the outcome read?
Answer: Its outcome is “inactive”.

Question: With CC#Cc1cc(C)nc(Nc2ccccc2)n1 as the compound, how does the outcome read?
Answer: The outcome was “inactive”.

Question: With O=C(O)c1c(Cl)ccc2cc(Cl)cnc12 as the compound, how does the outcome read?
Answer: The outcome was “inactive”.

Question: For CON(C)C(=O)Nc1ccc(Br)cc1, which outcome is on record?
Answer: Its outcome is “inactive”.

Question: For C=CCC1(C(C)CC)C(=O)NC(=O)NC1=O (stereo not given), which outcome is on record?
Answer: Its outcome is “inactive”.

Question: With CCC(C)C(C)(COC(N)=O)COC(N)=O (stereo not given) as the compound, how does the outcome read?
Answer: Its outcome is “inactive”.

Question: Which outcome does the source give for COc1ccc(CN2CCNCC2)c(OC)c1OC here?
Answer: The outcome was “inactive”.

Question: For COC1=CC(=O)O[C@@H](/C=C/c2ccccc2)C1, which outcome is on record?
Answer: The outcome was “inactive”.

Question: Which outcome does the source give for C#CC(C)(C)O here?
Answer: The outcome was “inactive”.

Question: Which outcome does the source give for NNC(N)=O here?
Answer: Its outcome is “inactive”.

Question: For CC(C)C(C)(N)C#N (stereo not given), which outcome is on record?
Answer: The outcome was “inactive”.

Question: For BrCc1ccc(Br)cc1, which outcome is on record?
Answer: The outcome was “inactive”.

Question: For CCOC(=O)NC(C)(C)Cc1ccc(Cl)cc1, which outcome is on record?
Answer: The outcome was “inactive”.

Question: For O=C(Cl)/C=C/C(=O)Cl, which outcome is on record?
Answer: The outcome was “inactive”.

Question: With CC(Cl)(Cl)Cl as the compound, how does the outcome read?
Answer: The outcome was “inactive”.

Question: Which outcome does the source give for c1ccc2c(c1)CCNC2 here?
Answer: The outcome was “inactive”.

Question: For CCOc1cc(OP(=S)(OC)OC)nc(CC)n1, which outcome is on record?
Answer: Its outcome is “inactive”.

Question: With O=C1CC(=O)NC(=O)N1 as the compound, how does the outcome read?
Answer: Its outcome is “inactive”.

Question: For [P]#[In], which outcome is on record?
Answer: Its outcome is “inactive”.

Question: Which outcome does the source give for C=CC=O here?
Answer: The outcome was “inactive”.

Question: Which outcome does the source give for BrCCc1ccccc1 here?
Answer: Its outcome is “inactive”.

Question: With [O-][Br+2]([O-])O as the compound, how does the outcome read?
Answer: Its outcome is “inactive”.
